# G9a block: qHTS Assay for Inhibitors of Histone Lysine Methyltransferase G9a | G9a H3K9 monomethylation, AlphaScreen, 2 h | actives 8.8% (n = 350,000) | Potency, µM (doses to about 102 µM), without a hit: top-dose activity, negative = inhibition, hits mostly inhibitors; further: on the % scale 0 is the no-effect control and ±100 the full control effect; nearly all actives have a fitted effect of over 75% in size
#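 Chemiluminescent proximity detection of H3K9 monomethylation, read after 10 min bead incubation in the dark. Reaction: 20 nM G9a, 500 nM biotin-H3K9 peptide, 20 uM SAM cofactor, 2 h, room temperature, following 15 min enzyme-compound preincubation.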
# JMJD2A Tudor inh: qHTS Assay for Inhibitors of JMJD2A-Tudor Domain; Lysine-specific demethylase 4A (Homo sapiens), O75164; actives 4.4% (n = 390,000); AlphaScreen JMJD2A-Tudor / H3K4me3 peptide binding; Potency, µM (top dose mostly 114 µM), for the others: at the highest dose activity change, negative = inhibition, usual class: inhibitors; further: on the % scale 0 is the no-effect control and ±100 the full control effect; nearly all actives have a fitted effect of over 50% in size
# BAZ2B block: qHTS Assay for Inhibitors of BAZ2B | Bromodomain adjacent to zinc finger domain protein 2B (Homo sapiens), Q9UIF8 | AlphaScreen BAZ2B-H3K14Ac peptide displacement | Potency, µM (doses to about 114 µM), without a hit: top-dose activity change, negative = inhibition, actives largely listed as inhibitors | actives 4.4% (n = 360,000) | AID 504333, 2011; further: on the % scale 0 is the no-effect control and ±100 the full control effect; nearly all actives have a fitted effect of over 60% in size
#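 AlphaScreen displacement: compounds (up to 110uM) incubated 30 min at room temperature with a preformed 50 nM BAZ2B/50 nM biotinylated H3K14Ac peptide complex in PBS pH 7.4 with Tween-20. Donor and acceptor beads at 10 ug/mL final added, 20 min light-protected before reading.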
# HP1b binding inh: HTS for Inhibitors of HP1-beta Chromodomain Interactions with Methylated Histone Tails | Chromobox protein homolog 1 (Homo sapiens), P83916 | AlphaScreen HP1-beta / biotin-H3K9me3 peptide binding | Potency, µM (titrated, usually from 114 µM), inactives show top-dose activity change, negative = inhibition, actives largely listed as inhibitors | actives 0.56% (n = 390,000) | AID 540317, 2011; further: nearly all actives have a fitted effect of over 70% in size
#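 HP1-beta protein (50 nM final) preincubated 30 min at room temperature with biotinylated H3(1-18)K9me3 peptide (50 nM) in PBS pH 7.4, 0.01% Tween-20, then compound added for 30 min. AlphaScreen streptavidin donor/nickel chelate acceptor beads (10 ug/mL final), 30 min dark, luminescence read.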
# Sfp inh: qHTS Assay for Inhibitors of Bacillus subtilis Sfp phosphopantetheinyl transferase (PPTase); Potency, µM, without a hit: largest response in the series, negative = inhibition, most hits filed as inhibitors; actives 3.5% (n = 310,000); Biochemical Sfp PPTase activity, qHTS; 4'-phosphopantetheinyl transferase ffp (Bacillus subtilis), Q9F4F7; AID 1490, 2009;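 further: the enzyme is Sfp with the accession as filed and its product quenches rhodamine fluorescence; 0% = enzyme reaction without inhibitor and -100% = no enzyme wells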
#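 Step 1, compound plus 15 nM Sfp-PPTase, 15 min, room temperature. Step 2, add rhodamine-CoA (5 uM) and BHQ-2-YbbR (12.5 uM). Step 3, read 525/598 nm fluorescence at 0 and 30 min.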
# An asterisk follows results filed as active; u = inconclusive; x = no result given; [ ] = remark or other dose. Rows were chosen to be rich in hits. Some 12% of all compounds tested hit in one or more screens of this group. The call rests on the fitted dose curve; in most records, active means well fitted curve in the direction sought with a large enough effect; inconclusive means small, poorly fitted or top-dose-only effect, or another doubt; inactive means no such curve, though single readings can be large; an effect the other way counts as inactive or inconclusive. Potency means the concentration at half of the fitted maximal effect.
SMILES,G9a block,JMJD2A Tudor inh,BAZ2B block,HP1b binding inh,Sfp inh
CCc1nnc(NC(=O)C2CCCN2C(=O)Nc2ccc(C)cc2)s1 (centres undefined),-12.7%,-15.9%,-12.8%,-9.3%,24.6%
CC(NC(=O)C1CCC1)c1ccc2c(c1)OCO2 (centres undefined),15.6%[12.7 µM],-6.6%,9.8%,23.8%,12.5%
COc1ccc(-c2csc(NC(=S)NC(=O)c3ccc(S(=O)(=O)N(C)C)cc3)n2)cc1OC,u,-5.4%,-4.6%,22.7%,-21.7%
CN(C)c1ccc(NC(=O)CN2CCC(NC(=O)C3CCCCC3)CC2)cc1,u,u,-38.0%,-18.4%,0.2%
COc1ccccc1N1CCN(C(=O)c2cc(C(C)(C)C)oc2C)CC1,u,-23.6%,-17.8%,-9.7%,-21.9%
Cc1cc(N2C(=O)C(O)=C(C(=O)c3ccc(C)o3)C2c2cccs2)no1 (centres undefined),u,-27.9%,-14.8%,1.9%,-17.0%
COc1cc(/C=N/Nc2nc(-c3ccc(S(=O)(=O)N(C)C)cc3)cs2)ccc1O,14.1µM*,-23.5%,-33.4%,0.6%,79.4µM*
COc1cc([N+](=O)[O-])cc(/C=N/NC(=O)c2cc(-c3ccccc3)nc3ccccc23)c1O,-35.6%,79.4µM*,50.1µM*,29.6%,24.0%
CCn1c(=O)cc(N2CCN(Cc3ccccc3)CC2)[nH]c1=O,3.1%,3.5%,9.4%,30.4%,7.5%
CCOC(=O)C1=C(c2ccccc2)NC(=O)NC1c1cc(Cl)c(O)c(OC)c1 (centres undefined),-33.3%,-17.4%,-19.6%,14.0%,-4.3%
CCNc1nc2[nH]c(=O)c3c(c2s1)OC(N)=C(C#N)C3c1ccc(C)cc1 (centres undefined),u,-21.7%,u,38.1%,44.7µM*
O=C(/C=C/c1ccco1)Nc1ccc(F)cc1,-24.1%[12.7 µM],u,u,u,x
Cc1nc2ccc(N=NC3=C(O)CCCC3=O)cc2s1,39.8µM*,u,-33.7%[57.1 µM],30.0%,7.4%
COc1ccc(-c2nc(-c3ccccc3)c(Nc3c(C)cccc3C)o2)cc1,x,x,x,x,-14.0%
CCOc1ccc(C2c3c(oc4ccccc4c3=O)C(=O)N2CCCN2CCOCC2)cc1 (centres undefined),u,-4.1%,-27.0%,31.4%,-3.1%
Cc1cc(C)nc(NS(=O)(=O)c2ccc(NC(=S)NC(=O)c3ccco3)cc2)n1,50.1µM*,-12.7%,1.3%,1.6%,u
COc1ccc(OC)c(NC2c3ccccc3C(=O)N2c2cccnc2)c1 (centres undefined),50.1µM*,-32.6%,-14.0%,43.8%,-29.7%
C=CCNC(=O)C(=O)Nc1cc2c3c(c1)CCC(=O)N3CCC2,7.3%[0.0925 µM],-20.2%,-5.2%,18.8%,4.8%
CSc1ccc(CCNC(=O)c2ccc(-c3nc(COc4ccccc4)c(C)o3)cc2)cc1,4.7%[59 µM],14.1%,0.5%,39.0%,x
Cc1cccc(C2CN(C)CCc3c2cc(O)c(O)c3Cl)c1 (centres undefined),23.8µM*,-35.3%,-7.6%,15.1%,x
CC(=O)Nc1sc(N/N=C/c2ccccc2)nc1-c1ccc(C)cc1,15.8µM*,u,u,u,-3.6%
O=C(c1ccco1)N1CCN(C(c2ccc(F)cc2)c2nnnn2Cc2cccs2)CC1 (centres undefined),u,-34.7%,u,17.3%,-18.2%
O=C(NCCCN1CCc2ccccc2C1)Nc1ccc(Cl)cc1,70.8µM*,-28.2%,0.0%,14.3%,7.2%
CSc1nsc(SC)c1NC(=O)OCCc1ccccn1,u,-8.8%,3.8%,24.9%,-20.0%
S=C(NCCCN(Cc1ccc(Cl)c(Cl)c1)c1ccc(Br)cn1)NCCc1cnc[nH]1,x,39.8µM*,x,x,x
SMILES,G9a block,JMJD2A Tudor inh,BAZ2B block,HP1b binding inh,Sfp inh
OCCN1CCN(CC(O)COc2ccc3ccccc3c2)CC1 (centres undefined),u,-33.1%,2.7%,25.1%,u
Cn1c(=O)cc2c3c(c(N4CCCCC4)ccc31)C(=O)c1ccccc1-2,14.1µM*,35.5µM*,10µM*,u,-6.1%
CSc1ccc(CCNC(=O)c2cc(C)nc3c2c(C)nn3-c2ccccc2)cc1,-2.3%[59 µM],-0.3%,-3.7%[57.1 µM],42.5%,x
COCCCNC(=S)N/N=C/c1ccc(O)cc1,6.8%,-15.7%,-18.4%,42.4%,3.1%
O=C1c2cc(Cl)ccc2-c2c(O)cc(Cl)cc21,x,u,x,-16.8%[57 µM],x
CCOC(=O)N1CCC(N2C(=O)c3ccccc3C2Nc2ccc3c(c2)OCCO3)CC1 (centres undefined),50.1µM*,u,u,-5.8%,21.5%
COc1ccc(/C=N/Nc2nc(-c3cccc(S(=O)(=O)N4CCCC4)c3)cs2)cc1OC,12.6µM*,-27.7%,-31.7%,18.3%,-17.3%
CSc1ccc(Cc2ccc(Cl)cc2Cl)nn1,16.9%[59 µM],18.9%,8.2%,32.4%,6.8%
COc1ccc(N2CCN(c3cc(C)c4cccc(C)c4n3)CC2)cc1,12.6µM*,22.4µM*,u,u,1.0%
CCc1ccc(OCC(=O)NNC(=S)NC(=O)C2CC2)c(Br)c1,10µM*,u,u,10.5%,15.4%
CC1=CC(C)(C)Nc2ccc(Cc3ccc4c(c3)C(C)=CC(C)(C)N4)cc21,10µM*,17.8µM*,14.1µM*,u,-2.7%
COc1ccc(OC)c2sc(Cl)nc12,28.2µM*,3.5%,8.5%,-3.6%,-18.9%
CCOc1ccc2nc(NC(=S)N(C)C)sc2c1,1.58µM*,12.6µM*,35.5µM*,u,39.8µM*
CCOC(=O)c1cc(S(=O)(=O)Nc2ccc(C)cc2Cl)[nH]n1,8.91µM*,-32.9%,79.4µM*,13.2%[57 µM],x
COc1cc(C(=S)N2CCN(c3ccccc3Cl)CC2)cc(O)c1O,1.78µM*,31.6µM*,50.1µM*,11.2µM*,35.5µM*
O=C(c1cccc(Cl)c1)N1CCN(Cc2ccncc2)CC1,35.5µM*,u,50.1µM*,u,-3.2%
Fc1ccc(-c2ncc3ccccn23)cc1,-20.7%[0.501 µM],-12.0%,-13.3%,29.9%,-20.7%
O=C(Nc1ccc(N2CCCCC2)cc1)C1CCCN1S(=O)(=O)c1ccc(F)cc1 (centres undefined),5.2%[12.7 µM],u,u,-10.5%,x
O=C(CN1C(=O)c2ccccc2C1=O)OCC(=O)c1ccc(F)cc1,50.1µM*,-20.7%,5.2%,9.7%,x
CCCCCC(CC)COC(=O)CC(C(=O)OCC(CC)CCCC)S(=O)(=O)O (centres undefined),x,x,x,x,-13.1%
CSc1nsc(SC)c1NC(=O)OCC1CCCO1 (centres undefined),u,-8.0%,2.5%,24.9%,56.2µM*

# Compound activity as filed in PubChem.
